The values below come from PubChem BioAssay (EPA / NIEHS).

A short description of test [1]: ATG_PXRE_CIS: Attagene CIS-FACTORIAL HepG2 Assay for human Pregnane X Receptor Element (PXRE) (AID 2282957). As to conditions: HepG2 Attagene CIS-FACTORIAL PXRE reporter, mRNA; actives raise or lower the signal. In outline: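 HepG2 cells transiently transfected with cis-element-driven multiplexed reporter units; after 24 h chemical exposure, reporter mRNA measured by RT-PCR, 6-FAM labelling, HpaI digestion and capillary electrophoresis. Bidirectional fitting relative to DMSO.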

Test [2] in a line: ATG_PPRE_CIS: Attagene CIS-FACTORIAL HepG2 Assay for human Peroxisome Proliferator-activated Response Element (PPRE) (AID 2282958). The following applies: HepG2 PPRE cis-element reporter, Attagene transcription factor profiling; actives raise or lower the signal. The method, boiled down:
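HepG2, transient MRTU transfection (cis promoter elements, endogenous TFs). 24 h dosing. RNA → oligo(dT) RT → PCR → 6-FAM primer extension → HpaI digest → CE. Bidirectional fit vs DMSO.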

The nature of test [3]: ATG_RORE_CIS: Attagene CIS-FACTORIAL HepG2 Assay for human RAR-related Orphan Receptor Element (RORE) (AID 2282959). As to conditions: HepG2 Attagene cis-factorial RORE reporter, mRNA; actives raise or lower the signal. In outline: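 Transient MRTU transfection of human HepG2 liver cells (FuGene 6); 24 h compound exposure; TriZol RNA, oligo(dT) RT, PCR, FAM labeling, HpaI cut, CE fragment analysis. DMSO = negative control/baseline.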

Test [4] is described as follows: ATG_Sox_CIS: Attagene CIS-FACTORIAL HepG2 Assay for human SRY-box transcription factor (SOX) (AID 2282960). As to conditions: HepG2 Attagene cis-factorial SOX reporter, mRNA; actives raise or lower the signal. In outline:
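Endogenous factor activity in human liver HepG2 cells carrying transfected cis-regulated reporter units. RNA taken 24 h post-dose, reverse-transcribed, PCR-amplified and sized by capillary electrophoresis. Gain or loss of signal fitted relative to DMSO.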

A short description of test [5]: ATG_TA_CIS: Attagene CIS-FACTORIAL HepG2 Assay for human TA Basal Promoter (AID 2282964). The following applies: HepG2 Attagene CIS-factorial TA basal promoter reporter; actives raise or lower the signal. The method, boiled down: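 Transient MRTU transfection of HepG2 preceded 24 h compound exposure. Reporter mRNA levels were then read by RT-PCR with capillary electrophoresis, and this background-control endpoint was fitted bidirectionally to DMSO.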

Test [6] can be described thus: ATG_TCF_b_cat_CIS: Attagene CIS-FACTORIAL HepG2 Assay for human T-Cell-Factor with beta-catenin (TCF/b-cat) (AID 2282965). As to conditions: HepG2 TCF/beta-catenin cis-reporter transcription, actives raise or lower the signal. In outline:
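HepG2 cells transiently transfected with multiple cis-promoter-regulated reporter transcription units, so endogenous transcription factor activity is measured. Reporter mRNA read 24 hours after dosing by RT-PCR, fluorescent labelling and capillary electrophoresis; bidirectional fitting against DMSO.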

Test [7] in a line: ATG_TAL_CIS: Attagene CIS-FACTORIAL HepG2 Assay for human TAL Basal Promoter (AID 2282966).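 Note: background control endpoint measuring basal TAL promoter reporter mRNA not a specific factor.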 The following applies: HepG2 Attagene cis-factorial TAL promoter reporter; actives raise or lower the signal. The method, boiled down:
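HepG2 cells transiently transfected with multiplexed cis-promoter reporter units, dosed 24 h. Reporter mRNA quantified by RT-PCR, 6-FAM labelling, HpaI digestion and capillary electrophoresis; TAL basal promoter serves as background control, fitted bidirectionally versus DMSO.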

Test [8] in a line: ATG_TGFb_CIS: Attagene CIS-FACTORIAL HepG2 Assay for human Transforming Growth Factor (TGF) (AID 2282967). As to conditions: HepG2 Attagene CIS TGFb reporter, mRNA transcription; actives raise or lower the signal. The method, boiled down:
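After a 24-hour incubation with compound, transfected HepG2 cells were lysed for RNA; reporter cDNA was amplified, fluorescently end-labeled and separated by CE. DMSO served as baseline for bidirectional fits.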

Test [9] is described as follows: ATG_VDRE_CIS: Attagene CIS-FACTORIAL HepG2 Assay for human Vitamin D Receptor Element (VDRE) (AID 2282968). As to conditions: HepG2 VDRE cis-reporter transcription, actives raise or lower the signal. The method, boiled down: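 HepG2 cells transiently transfected with cis-element reporter units, dosed 24 h; reporter mRNA measured by RT-PCR, 6-FAM labeling, HpaI digestion and capillary electrophoresis. Activity fitted bidirectionally against DMSO baseline.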

The target in test [10] is Nuclear receptor subfamily 1 group I member 3 (Homo sapiens) (UniProt Q14994). Put plainly: ATG_CAR_TRANS: Attagene TRANS-FACTORIAL HepG2 Assay for human Constitutive Androstane Receptor (CAR) (AID 2282969; active = hit-call score of the fitted dose curve at least 0.9, where 1 is the maximum;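 note: activators raise reporter mRNA above DMSO so AC50 marks induction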). The following applies: HepG2 Attagene TRANS-FACTORIAL CAR reporter. In outline: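 HepG2 cells transiently transfected with multiplexed GAL4-UAS reporter units expressing chimeric NR-Gal4 proteins; compound exposure 24 h. Reporter mRNA measured by RT-PCR, 6-FAM labelling, HpaI digestion and capillary electrophoresis; gain-of-signal fitted against DMSO baseline.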
Chain of Nuclear receptor subfamily 1 group I member 3 (Homo sapiens) (Q14994 whole entry, looked up, the tested form may be a part): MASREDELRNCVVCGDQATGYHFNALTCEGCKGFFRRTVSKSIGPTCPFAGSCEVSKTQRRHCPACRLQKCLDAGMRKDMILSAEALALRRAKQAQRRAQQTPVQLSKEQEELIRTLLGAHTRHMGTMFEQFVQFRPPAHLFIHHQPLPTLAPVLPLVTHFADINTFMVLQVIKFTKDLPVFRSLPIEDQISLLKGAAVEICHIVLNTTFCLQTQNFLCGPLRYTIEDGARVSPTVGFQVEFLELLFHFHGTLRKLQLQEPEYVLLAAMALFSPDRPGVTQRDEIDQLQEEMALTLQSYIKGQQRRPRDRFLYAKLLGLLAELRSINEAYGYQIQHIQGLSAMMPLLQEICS

Test [11] concerns the target X-box-binding protein 1 (Homo sapiens) (UniProt P17861). As to the kind of experiment: ATG_Xbp1_CIS: Attagene CIS-FACTORIAL HepG2 Assay for human X-box Binding Protein 1 (XBP1) (AID 2282972). As to conditions: HepG2 XBP1 cis-element reporter, Attagene multiplex; actives raise or lower the signal. The method, boiled down: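 Fluorescence-labelled cDNA fragments from reporter transcripts, separated by capillary electrophoresis, give the signal. Source: HepG2 cells transfected with promoter-driven reporter units, harvested 24 h post-dose. DMSO served as reference for bidirectional curve fitting.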

Test [12] in a line: ATG_M_19_TRANS: Attagene TRANS-FACTORIAL HepG2 Assay for M19 Transcription Factor (Internal Marker) (AID 2282974; active = hit-call score of the fitted dose curve at least 0.9, where 1 is the maximum). The following applies: HepG2 Attagene TRANS-FACTORIAL M19 internal marker reporter. The method, boiled down:
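Fluorescence of 6-FAM-labelled reporter cDNA fragments, separated by capillary electrophoresis, served as the readout. These derived from HepG2 cells carrying transfected GAL4-UAS reporter units after 24 h dosing, with DMSO as negative control.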

In test [13] the target is Estrogen-related receptor gamma (Homo sapiens) (UniProt P62508). Put plainly: ATG_ERRg_TRANS: Attagene TRANS-FACTORIAL HepG2 Assay for human Estrogen-Related Receptor gamma (ERRg) (AID 2282977; active = hit-call score of the fitted dose curve at least 0.9, where 1 is the maximum;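 note: hits increase reporter signal over DMSO so potencies reflect activators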). The following applies: HepG2 Attagene TRANS reporter, ERRg transactivation. The method, boiled down:
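Transient HepG2 transfectants, 24 h compound exposure, GAL4-UAS reporter mRNA by RT-PCR/6-FAM labelling/capillary electrophoresis; positive direction vs DMSO.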

Test [14] is described as follows: ATG_SREBP_CIS: Attagene CIS-FACTORIAL HepG2 Assay for human Sterol Regulatory Element Binding (SREBP) (AID 2282962). The following applies: HepG2 Attagene cis-factorial SREBP reporter, mRNA; actives raise or lower the signal. In outline: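 mRNA induction of transfected cis-promoter reporters in HepG2 cells, 24 h post-dose. Detection: RT-PCR with 6-FAM-labelled products, HpaI digest, capillary electrophoresis. DMSO served as negative control and baseline.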

Test [15] has as its target Signal transducer and activator of transcription 3 (Homo sapiens) (UniProt P40763). Put plainly: ATG_STAT3_CIS: Attagene CIS-FACTORIAL HepG2 Assay for human Signal Transducer and Activator of Transcription 3 (STAT3) (AID 2282963). As to conditions: HepG2, Attagene cis-factorial STAT3 reporter transcription; actives raise or lower the signal. The method, boiled down: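 HepG2 cells transiently transfected with cis-element-driven multiple reporter transcription units; after 24 h chemical exposure, reporter mRNA measured by RT-PCR, 6-FAM primer-extension labelling, HpaI digestion and capillary electrophoresis. Bidirectional fitting versus DMSO baseline.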

Test [16] can be described thus: ATG_GAL4_TRANS: Attagene TRANS-FACTORIAL HepG2 Assay for GAL4 (Internal Marker) (AID 2282976; active = hit-call score of the fitted dose curve at least 0.9, where 1 is the maximum). As to conditions: HepG2 Attagene TRANS GAL4 internal marker reporter. The method, boiled down:
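Background-control readout: GAL4-UAS reporter transcript in transiently transfected HepG2 cells after 24 h compound exposure. Measured by RT-PCR, 6-FAM primer extension, HpaI digest and capillary electrophoresis; gain-of-signal fit versus DMSO.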

For test [17], the target named is Transcription factor Sp1 (Homo sapiens) (UniProt P08047). Put plainly: ATG_Sp1_CIS: Attagene CIS-FACTORIAL HepG2 Assay for human Specificity Protein 1 (Sp1) (AID 2282961). As to conditions: HepG2 Sp1 cis-reporter transcription, actives raise or lower the signal. In outline:
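Transient MRTU-transfected HepG2, 24 h compound exposure. Total RNA → oligo(dT) RT → PCR of reporter → 6-FAM primer extension → HpaI digest → CE. Endpoint fitted both directions vs DMSO.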

“And” between values parts separate entries of the source, which are not always exact repeats. Equal entries are not always repeated. Inconclusive results are not listed. Where a structure was tested more than once in an assay, its records may differ in their call. The source made the active and inactive calls. Rule for the calls, unless noted: active = hit-call score of the fitted dose curve at least 0.9, where 1 is the maximum; inactive = score below 0.9.

For orientation: AC50 means the concentration giving half of the maximal activity seen.

Chain of Estrogen-related receptor gamma (Homo sapiens) (P62508 whole entry, looked up, the tested form may be a part): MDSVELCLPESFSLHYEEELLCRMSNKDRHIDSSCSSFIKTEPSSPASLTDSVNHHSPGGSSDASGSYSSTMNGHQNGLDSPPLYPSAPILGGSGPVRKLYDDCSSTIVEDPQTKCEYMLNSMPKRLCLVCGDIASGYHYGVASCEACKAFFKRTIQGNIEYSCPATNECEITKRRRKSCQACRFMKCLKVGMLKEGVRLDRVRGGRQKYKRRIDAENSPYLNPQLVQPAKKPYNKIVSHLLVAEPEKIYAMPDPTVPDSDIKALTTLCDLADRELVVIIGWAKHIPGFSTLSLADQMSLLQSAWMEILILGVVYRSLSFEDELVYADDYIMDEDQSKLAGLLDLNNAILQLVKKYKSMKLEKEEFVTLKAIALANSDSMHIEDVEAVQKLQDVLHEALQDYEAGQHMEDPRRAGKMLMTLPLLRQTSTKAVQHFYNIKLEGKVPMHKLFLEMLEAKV
Chain of Transcription factor Sp1 (Homo sapiens) (P08047 whole entry, looked up): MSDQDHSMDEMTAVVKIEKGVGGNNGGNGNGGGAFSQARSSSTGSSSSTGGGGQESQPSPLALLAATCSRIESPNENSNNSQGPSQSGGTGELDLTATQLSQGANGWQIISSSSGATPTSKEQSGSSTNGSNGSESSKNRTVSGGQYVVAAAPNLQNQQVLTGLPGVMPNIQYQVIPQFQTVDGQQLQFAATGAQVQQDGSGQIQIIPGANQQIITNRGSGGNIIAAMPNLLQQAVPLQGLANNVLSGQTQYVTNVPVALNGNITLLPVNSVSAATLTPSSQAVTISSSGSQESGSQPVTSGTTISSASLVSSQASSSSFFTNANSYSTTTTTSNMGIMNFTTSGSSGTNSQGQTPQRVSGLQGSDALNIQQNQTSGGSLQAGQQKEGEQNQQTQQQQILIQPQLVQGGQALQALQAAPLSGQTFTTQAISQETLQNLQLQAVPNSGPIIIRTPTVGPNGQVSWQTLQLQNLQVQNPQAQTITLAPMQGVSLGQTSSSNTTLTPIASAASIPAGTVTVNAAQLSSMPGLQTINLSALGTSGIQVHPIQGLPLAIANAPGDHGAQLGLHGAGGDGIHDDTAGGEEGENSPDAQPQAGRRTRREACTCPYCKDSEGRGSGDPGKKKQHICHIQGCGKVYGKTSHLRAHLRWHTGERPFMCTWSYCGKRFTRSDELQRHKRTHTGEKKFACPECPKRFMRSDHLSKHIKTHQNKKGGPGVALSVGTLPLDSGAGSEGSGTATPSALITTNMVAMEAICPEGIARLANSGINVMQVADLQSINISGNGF
Chain of X-box-binding protein 1 (Homo sapiens) (P17861 whole entry, looked up, the tested form may be a part): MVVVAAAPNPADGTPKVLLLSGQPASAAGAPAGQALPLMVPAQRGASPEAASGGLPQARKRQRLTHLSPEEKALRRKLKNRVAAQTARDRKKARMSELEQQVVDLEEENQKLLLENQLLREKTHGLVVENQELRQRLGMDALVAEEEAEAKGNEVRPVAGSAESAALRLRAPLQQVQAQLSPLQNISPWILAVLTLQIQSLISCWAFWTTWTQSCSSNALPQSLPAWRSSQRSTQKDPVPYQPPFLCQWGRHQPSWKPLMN
Chain of Signal transducer and activator of transcription 3 (Homo sapiens) (P40763 whole entry, looked up): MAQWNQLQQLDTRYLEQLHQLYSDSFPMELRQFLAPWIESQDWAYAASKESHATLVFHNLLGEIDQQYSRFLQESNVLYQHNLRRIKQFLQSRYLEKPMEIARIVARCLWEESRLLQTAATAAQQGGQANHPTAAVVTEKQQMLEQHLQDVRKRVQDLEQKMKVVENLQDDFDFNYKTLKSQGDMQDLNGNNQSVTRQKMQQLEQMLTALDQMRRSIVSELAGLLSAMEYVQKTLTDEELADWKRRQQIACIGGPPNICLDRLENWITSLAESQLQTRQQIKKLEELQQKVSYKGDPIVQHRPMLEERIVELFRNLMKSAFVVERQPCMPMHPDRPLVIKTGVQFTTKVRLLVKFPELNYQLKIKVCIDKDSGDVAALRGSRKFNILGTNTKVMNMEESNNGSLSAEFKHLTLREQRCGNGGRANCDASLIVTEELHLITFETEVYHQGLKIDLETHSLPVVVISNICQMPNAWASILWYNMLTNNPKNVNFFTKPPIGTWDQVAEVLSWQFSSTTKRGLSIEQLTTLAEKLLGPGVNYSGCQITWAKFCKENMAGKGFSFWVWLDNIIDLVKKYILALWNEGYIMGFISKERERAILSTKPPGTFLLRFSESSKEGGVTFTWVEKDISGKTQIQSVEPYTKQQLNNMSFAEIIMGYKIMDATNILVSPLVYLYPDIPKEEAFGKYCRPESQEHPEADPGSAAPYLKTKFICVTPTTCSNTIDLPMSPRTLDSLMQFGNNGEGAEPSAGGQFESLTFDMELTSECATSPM

As for `Nc1cc(Cl)c(-c2cc(Cl)c(N)cc2Cl)cc1Cl`, the AC50 was 2.97 µM (active) in test [1], 10.5 µM (active) in test [4], 2.96 µM (active) in test [9] and 11.1 µM (active) in [11]. The compound was classed as inactive in test [2], in test [3], in test [5], in test [6], in test [7] and in [8]. For the same compound, the result in test [10], in test [12] and in test [13] was inactive.

`CCC1CO1` (stereo not given): the outcome in [1], in test [2], in [3], in test [4], in test [14] and in test [15] was inactive. For the same compound, the compound was called inactive in [5], in test [6], in [7], in test [8], in test [9] and in test [11]. Also, the compound was classed as inactive in test [16].

As to `O=C1OC2(c3ccccc31)c1cc(I)c(O)c(I)c1Oc1c2cc(I)c(O)c1I`, the AC50 in [1] was 12.8 µM (active) and 4.37 µM (active) and 8.03 µM (active); in test [3], 34.5 µM (active) and 28.1 µM (active); in test [8], 93.8 µM (active); in test [9] it was 20.4 µM (active) and 23.8 µM (active) and 22 µM (active). Further, the compound was called inactive in test [3], in test [4], in test [17], in [14], in test [15] and in [5]. Also, the compound was called inactive in test [6], in test [7], in [8], in test [10], in [11] and in [12]. The result in test [16] and in [13] was inactive.

Regarding `Cc1ccc(C)c(S(=O)(=O)O)c1`, the outcome in [1], in [2], in [3], in [4], in test [5] and in test [7] was inactive. For the same compound, the call in test [8], in test [9], in test [10], in test [11] and in test [16] was inactive.
